Drawing on PubChem BioAssay (EPA / NIEHS), this text covers AC50 and outcome for 40 compounds.

Records with an inconclusive call do not appear. Activity calls are given as the source filed them. The calls were made as follows: active = hit-call score of the fitted dose curve at least 0.9, where 1 is the maximum; inconclusive = response in the unintended direction; inactive = score below 0.9.

Read-out in this experiment: xenobiotic metabolism (CYP1A2), CYP1A2 (gene 1544)
Description: CLD_CYP1A2_48hr: CellzDirect (CLD) Gene Expression Assay for xenobiotic metabolism (CYP1A2) at 48 hours (AID 2283703). The procedure: CLD_48hr is a cell-based, multiplexed-readout assay that uses hepatocyte, a human liver primary cell, with measurements taken at 48 hours after chemical dosing in a 96-well plate.CLD_CYP1A2_48hr is one of 16 assay component(s) measured or calculated from the CLD_48hr assay. It is designed to make measurements of mRNA induction, a form of inducible reporter, as detected with chemiluminescence signals by Quantitative Nuclease Protection Assay (qNPA) technology.Data from the assay component CLD_CYP1A2_48hr was analyzed at the endpoint, CLD_CYP1A2_48hr, in the positive analysis fitting direction relative to DMSO as the negative control and baseline of activity. Using a type of inducible reporter, gain-of-signal activity can be used to understand changes in the reporter gene as they relate to the gene CYP1A2. Furthermore, this assay endpoint can be referred to as a primary readout. To generalize the intended target to other relatable targets, this assay endpoint is annotated to the cyp intended target family, where subfamily is xenobiotic metabolism.
Human hepatocyte cultures were treated daily for two consecutive days with fresh dosing solutions containing appropriate concentrations of the 320 ToxCast chemicals (chemical identities were blinded to CellzDirect and other ToxCast collaborators), vehicle control (0.2% DMSO), and positive control inducers as summarized in Table 1. Due to the large number of treatment groups and chemicals examined, the ToxCast chemicals were divided into two groups (spanning two independent cultures of hepatocytes from separate donor preparations (Hu778: ToxCast plates 1 and 2; Hu776: ToxCast plates 3 and 4). Each preparation of human hepatocyte cultures was treated with respective vehicle control, medium only control, set of six positive controls/reference chemicals for the five hepatic receptor pathways, and a subset of eight of the ToxCast chemicals (indoxacarb, pyrithiobac-sodium, norflurazon, cyhalofop-butyl, methomyl, thiram, acetochlor, and propiconazole). These replicate data, coupled with internal replicates designed within the blinded ToxCast chemical library, provided additional data to evaluate interindividual differences between hepatocyte preparations and their potential impact on chemical profiles.Cell morphology and integrity were evaluated using phase-contrast microscopy as an indicator of hepatocyte cell health (Tyson & Green, 1987). Cultures for each treatment group (i.e., media, vehicle [0.2% DMSO], positive control inducers [multiple concentrations], and the ToxCast chemicals [multiple concentrations]) were observed and cell morphology was assessed relative to vehicle control cultures at each harvest time point (0, 6, 24, or 48 h). […] Images were evaluated at the conclusion of the study to assess changes in cell integrity and account for the effects of chemical exposure on uncharacteristic changes in concentration-dependent gene expression profiles. The results from these determinations of apparent cytotoxicity were annotated (yes/no) alongside the corresponding qNPA data for reference.At the conclusion of each treatment period, hepatocyte cultures (96-well) were washed with 1 volume of HBSS, lysed by addition of 25 ul ArrayPlate lysis buffer (HTG, Tucson, AZ), and 70 ul/well of Denaturation Oil, denatured by incubation at 95C for 10 min, and frozen at approximately -70C until analysis by nuclease protection assay (qNPA) (Roberts et al., 2007). For qNPA analysis, cell lysates were thawed at 50C for approximately 30 min, qNPA probes were added, and samples were incubated at 95C for 10 min to begin the detection process by denaturing the target RNA, dissociating the duplexes and secondary structure hybridization. At the conclusion of the hybridization period, S1 nuclease reagent was added to each sample to digest all nonprotected nucleotides at 50C for 60-90 min. […]
Turning to `CCOP(=O)(OCC)Oc1cc(C)nc(C(C)C)n1`, the AC50 was 11.6 µM (active).

For the compound `COP(=O)(NC(C)=O)SC` (stereo not given), the compound was classed as inactive.

`CN(C)[C@@H]1C(=O)C(C(N)=O)=C(O)[C@@]2(O)C(=O)C3=C(O)c4c(O)cccc4[C@@](C)(O)[C@H]3[C@H](O)[C@@H]12`: the compound was classed as inactive.

Take `Cc1ccn2nc(S(=O)(=O)Nc3c(F)cccc3F)nc2n1`: the result was inactive.

For `CNC(=O)ON=C(SC)C(=O)N(C)C`, the call was inactive.

Turning to `CN(C)NC(=O)CCC(=O)O`, the compound was classed as inactive.

For the compound `CCCCN(CC)c1c([N+](=O)[O-])cc(C(F)(F)F)cc1[N+](=O)[O-]`, the AC50 was 5.9 µM (active).

Turning to `COP(=O)(OC)SCn1c(=O)oc2cc(Cl)cnc21`, the call was inactive.

For `CNC(=O)Oc1cccc2c1OC(C)(C)O2`, the outcome was inactive.

`CC(=NC#N)N(C)Cc1ccc(Cl)nc1`: the call was inactive.

As to `C[N+]1(C)CCCCC1`, the compound was classed as inactive.

As to `CC(C)N(C(=O)SCC(Cl)=C(Cl)Cl)C(C)C`, the outcome was inactive.

As for `CCC(CC)Nc1c([N+](=O)[O-])cc(C)c(C)c1[N+](=O)[O-]`, the AC50 is 9.85 µM (active).

For `CSc1nc(NC(C)C)nc(NC(C)C)n1`, the AC50 is 1.64 µM (active).

As for `CCCCOC(=O)[C@@H](C)Oc1ccc(Oc2ccc(C#N)cc2F)cc1`, the outcome was inactive.

On to `CCOP(=S)(OCC)SCCSCC`, for which the concentration at half-maximal activity (AC50) was 7.27 µM (active).

On to `Cc1nn(-c2cc(NS(C)(=O)=O)c(Cl)cc2Cl)c(=O)n1C(F)F`, for which the compound was called inactive.

For `CCOP(=S)(Oc1cnc(C(C)(C)C)nc1)OC(C)C` (stereo not given), the concentration at half-maximal activity (AC50) is 2.68 µM (active).

Take `CCCOCC(=Nc1ccc(Cl)cc1C(F)(F)F)n1ccnc1`: the AC50 is 0.687 µM (active).

For the compound `COP(=O)(OC)OC(Br)C(Cl)(Cl)Br` (stereo not given), the compound was classed as inactive.

As for `CN1COCN(Cc2cnc(Cl)s2)C1=N[N+](=O)[O-]`, the compound was called inactive.

`Cc1cc(C2CC2)nc(Nc2ccccc2)n1`: the AC50 is 3.97 µM (active).

Consider `CCOP(=S)(OCC)Oc1cc(C)nc(C(C)C)n1`, for which the AC50 was 2.77 µM (active).

Regarding `CCc1cnc(C2=NC(C)(C(C)C)C(=O)N2)c(C(=O)O)c1` (stereo not given), the compound was classed as inactive.

Take `O=[N+]([O-])c1cc(C(F)(F)F)c(Cl)c([N+](=O)[O-])c1Nc1ncc(C(F)(F)F)cc1Cl`: the AC50 was 0.499 µM (active).

On to `CCOC(=O)COc1cc(-c2nn(C)c(OC(F)F)c2Cl)c(F)cc1Cl`, for which the outcome was inactive.

For `CCc1cccc(C)c1N(C(=O)CCl)C(C)COC` (stereo not given), the compound was called inactive.

Regarding `CCCSP(=O)(OCC)SCCC`, the outcome was inactive.

On to `CCCCOC(=O)c1ccccc1C(=O)O`, for which the result was inactive.

For `COc1cccc(C(=O)NN(C(=O)c2cc(C)cc(C)c2)C(C)(C)C)c1C`, the concentration at half-maximal activity (AC50) was 20 µM (active).

In the case of `C#CC(C)(C)NC(=O)c1cc(Cl)cc(Cl)c1`, the half-maximal activity concentration (AC50) was 0.348 µM (active).

Regarding `CC(C)[C@H](C(=O)O[C@H](C#N)c1cccc(Oc2ccccc2)c1)c1ccc(Cl)cc1`, the AC50 is 20 µM (active).

Take `CN(C)C(=O)Nc1cccc(C(F)(F)F)c1`: the AC50 is 1.96 µM (active).

`CCCSP(=O)(OCC)Oc1ccc(Br)cc1Cl` (stereo not given): the AC50 is 4.26 µM (active).

Turning to `CCOP(=S)(OCC)Oc1ccc2c(C)c(Cl)c(=O)oc2c1`, the AC50 is 0.414 µM (active).

For `CC1=NNC(=O)N(/N=C/c2cccnc2)C1`, the concentration at half-maximal activity (AC50) is 8.29 µM (active).

As for `CCCCSP(=O)(SCCCC)SCCCC`, the half-maximal activity concentration (AC50) is 3.04 µM (active).

`CC(Oc1cccc(Cl)c1)C(=O)O` (stereo not given): the call was inactive.

For `Nc1c(Cl)cc([N+](=O)[O-])cc1Cl`, the AC50 was 4.29 µM (active).

On to `CSc1nnc(C(C)(C)C)c(=O)n1N`, for which the AC50 was 2.97 µM (active).

As usually defined, the AC50 is the midpoint of the concentration-response curve, whichever way the signal moves.
